Out of some 400,000 compounds screened, about 3,700 (0.93%) were called active. Inconclusive results (about 3%) are left out. Calls follow the shape of the dose curve; as a rule, active = well fitted inhibition curve with a large enough effect; inconclusive = small, poorly fitted or top-dose-only effect, or another doubt; inactive = no such curve, though single readings can be large or run the other way. The full list was thinned out, with actives kept by preference.
target: Vitamin D3 receptor (Homo sapiens) (UniProt P11473); experiment: Inhibitors of the vitamin D receptor (VDR): qHTS; details: VDR-SRC2-3 peptide fluorescence polarization, 2 h; max response, negative = inhibition: active compounds read low
In short: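 Measured by FP: displacement of SRC2-3 coactivator peptide from VDR by library compounds, following a two-hour ambient incubation.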
% is scaled to controls: 0 for no effect and ±100 for the full control effect; potency is read from the fitted curve at half-maximal effect.

Vitamin D3 receptor (Homo sapiens), sequence (P11473 whole entry, looked up): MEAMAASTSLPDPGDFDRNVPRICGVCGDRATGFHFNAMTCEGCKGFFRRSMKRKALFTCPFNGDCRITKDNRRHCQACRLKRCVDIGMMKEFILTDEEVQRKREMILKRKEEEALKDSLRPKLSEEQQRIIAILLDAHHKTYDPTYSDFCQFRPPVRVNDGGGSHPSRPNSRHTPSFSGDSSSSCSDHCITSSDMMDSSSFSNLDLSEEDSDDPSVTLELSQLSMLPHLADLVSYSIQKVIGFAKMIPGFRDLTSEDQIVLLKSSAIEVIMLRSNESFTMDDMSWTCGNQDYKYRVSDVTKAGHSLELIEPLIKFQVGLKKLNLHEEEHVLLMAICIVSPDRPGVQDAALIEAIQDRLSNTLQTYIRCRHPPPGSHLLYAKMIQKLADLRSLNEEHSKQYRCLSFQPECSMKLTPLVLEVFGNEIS

Row | SMILES | Potency | max response, negative = inhibition
1 | CC(=O)N(c1ccc2oc(=O)sc2c1)S(=O)(=O)c1ccc(C)cc1 | 70.8 µM (active) | 
2 | O=C1C(c2ccccn2)=[N+]([O-])c2ccccc21 | 12.6 µM (active) | 
3 | CCOc1cc(C(=S)N2CCOCC2)ccc1O | 79.4 µM (active) | 
4 | O=C(CN1CCOCC1)N/N=C/c1ccc(-c2ccc(Br)cc2)o1 |  | 13.8% (inactive)
5 | C[C@H]1CCC[C@@]2(C)CCCC[C@]12O |  | 0.107% (inactive)
6 | Cc1ccc(C)c(NC(=O)C2CCCN(S(=O)(=O)c3cn(C)cn3)C2)c1 (stereo unspecified) |  | 2.5% (inactive)
7 | CC(=O)c1c(C)n(S(=O)(=O)c2ccc(Cl)cc2)c2ccc(NS(=O)(=O)c3ccc(Cl)cc3)cc12 | 79.4 µM (active) | 
8 | O=C(CCCn1c(=O)c2cccn2c2cccnc21)NCc1ccc(F)cc1 |  | 8.91% (inactive)
9 | O=C(O)c1ccccc1CSc1nc2ccccc2s1 | 89.1 µM (active) | 
10 | Cc1cc(C)c(NC(=O)c2cc3sc(Cl)cc3n2C)c(C)c1 |  | -11% (inactive)
11 | CCN(CCCNC(=O)c1ccc(Sc2ccc(C)cc2)c(NC(C)=O)c1)c1cccc(C)c1 |  | 9.47% (inactive)
12 | CCC(Sc1nnc(-c2ccc(OC)cc2)c(-c2ccc(OC)cc2)n1)C(=O)NC1CCCCC1 (stereo unspecified) |  | 11.6% (inactive)
13 | COc1ccnc2c1c(=O)n(Cc1cccc(F)c1)c(=O)n2C |  | 0.374% (inactive)
14 | CCCCNC(=O)Cn1c(SCc2cccc(Cl)c2)nc2ccncc21 |  | -15.1% (inactive)
15 | Nc1ccccc1SC(C[N+](=O)[O-])c1ccccc1 (stereo unspecified) | 3.55 µM (active) | 
16 | O=C(COC(=O)Cc1ccc(F)cc1)Nc1cc(S(=O)(=O)N2CCOCC2)ccc1N1CCCC1 |  | 2.6% (inactive)
17 | Cc1ccc(F)cc1NC(=O)CCSc1nc(-c2ccco2)cc(C(F)(F)F)n1 |  | 7.81% (inactive)
18 | Cc1ccc(N2CC(c3nnc(Cc4ccccc4Cl)o3)CC2=O)cc1 (stereo unspecified) |  | 0.444% (inactive)
19 | CCOc1ccc(-c2n[nH]c3c2C(c2ccccc2OC)N(c2ccc(Br)cc2)C3=O)cc1 (stereo unspecified) |  | -27% (inactive)
20 | COC(=O)c1cccc(N2C(=O)C3C4C=CC(CC4)C3C2=O)c1 (stereo unspecified) |  | 12.5% (inactive)
21 | Cc1ccn2c(Nc3ccc4c(c3)OCCO4)c(-c3ccc(C)s3)nc2c1 |  | -0.614% (inactive)
22 | COc1cc(/C=C2/C(=O)ON=C2C)ccc1OCc1cccc(F)c1 | 25.1 µM (active) | 

Row | SMILES | Potency | max response, negative = inhibition
23 | COc1cccc(-c2cc(C(=O)Nc3ccc(C)cc3)[nH]n2)c1 |  | -3.16% (inactive)
24 | CCOc1ccc(S(=O)(=O)NCCC(=O)NCC2CCCO2)cc1 (stereo unspecified) |  | -3.32% (inactive)
25 | O=C(C1CC(=O)N(C2CCCCC2)C1)N1CCN(c2ccccc2)CC1 (stereo unspecified) |  | -11.8% (inactive)
26 | O=C(/C=C/NNC(=O)c1cccc(Br)c1)c1ccccc1 |  | 0% (inactive)
27 | O=C(Nc1cccc([N+](=O)[O-])c1)N1CCc2ccccc2C1 |  | 5.4% (inactive)
28 | O=C1C=C(c2ccc(Cl)cc2)C(=O)N1Nc1ccccc1 | 22.4 µM (active) | 
29 | O=C(Cn1nc(C(F)(F)F)c2c1CCCC2)Nc1ccc(Cl)cc1 |  | 4.81% (inactive)
30 | CCOC(=O)c1c(S(=O)(=O)N2CCCC(C(=O)NCc3cccc(C)c3)C2)c(C)n(C)c1C (stereo unspecified) |  | 14.2% (inactive)
31 | O=C(Nc1ccccc1Cl)N1CCC(CN2CCCC2)CC1 |  | 6.62% (inactive)
32 | CCCCOc1ccc(C(=O)N2CC(=O)Nc3ccc(Br)cc3C2c2ccc(F)cc2)cc1 (stereo unspecified) |  | -9.94% (inactive)
33 | Cc1ccc(OCC(=O)Nc2ccc(OCc3cc(=O)n4c(C)csc4n3)cc2)cc1C |  | -8.2% (inactive)
34 | CCCN(CCC)CCCNC(=O)Cn1cc2c(n1)-c1c(oc(C(=O)N3CCCC3)c1C)CC2 |  | 4.81% (inactive)
35 | COC(=O)/C=C\C(=O)Nc1cccc([N+](=O)[O-])c1 | 22.4 µM (active) | 
36 | Cc1c(Cl)cccc1-c1ccc(CNCCCSc2nnnn2C)o1 |  | 17.5% (inactive)
37 | CCOc1cccc(C(=O)Nc2nnc(S(=O)(=O)N(C)c3ccc(C)cc3)s2)c1 |  | -4.91% (inactive)
38 | CCOCCn1ccc2c(OCC(=O)NCc3ccc(C)cc3)cccc2c1=O |  | 10.6% (inactive)
39 | CCOc1ccc(N(C)S(=O)(=O)c2cc(-c3cnc(C)o3)ccc2OC)cc1 |  | -2.82% (inactive)
40 | Nc1ccc2c(c1)C(O)c1ccc(Cl)cc1-2 (stereo unspecified) |  | 1.49% (inactive)
41 | O=c1[nH]c(SCc2cccc(F)c2)nc2ccccc12 |  | -6.23% (inactive)
42 | CN(c1ccccc1)S(=O)(=O)c1cc(C(=O)Nc2nc3ccccc3[nH]2)ccc1Cl |  | 22.7% (inactive)
43 | COc1ccc2ncc3c(-c4ccc(C)c(C)c4)nn(CC(=O)NC4CCCC4)c3c2c1 |  | 5.23% (inactive)
44 | COc1ccc(NC(=O)CSc2nnc(-c3nnn(-c4ccc(F)cc4)c3C)o2)cc1 |  | 15.3% (inactive)

Row | SMILES | Potency | max response, negative = inhibition
45 | C=CCNC(=O)c1ccc2nc(-c3ccco3)c(-c3ccco3)nc2c1 |  | -28.3% (inactive)
46 | Cc1cnc(CNc2nc(-c3cccnc3)nc3ccccc23)cn1 |  | -20.5% (inactive)
47 | O=C(/C=C/c1cn(CC(O)CN2CCc3ccccc32)c2ccccc12)c1ccc(Br)cc1 (stereo unspecified) |  | 25.1% (inactive)
48 | COc1ccc(-c2nc3scc(CCNS(=O)(=O)c4cc(F)ccc4OC)n3n2)cc1OC |  | 0.564% (inactive)
49 | Cc1cc(NC(=O)c2ccc(-c3ccc(Cl)cc3)o2)cc(-c2nc3ncccc3o2)c1O |  | -16% (inactive)
50 | O=c1cc2nc(-c3ccccc3)nc(SCCOc3ccc(Cl)cc3)n2[nH]1 |  | 11.1% (inactive)
51 | Cc1ccc(C(=O)Nc2c(C(=O)NC(C)(C)C)oc3ccccc23)cc1 |  | 12.7% (inactive)
52 | C=CCOc1ccc(/C=C2/C(=O)ON=C2C)cc1OCC | 79.4 µM (active) | 
53 | NCCCNC(=S)NCCCN(Cc1ccc(Cl)cc1)c1ccc(Br)cn1 |  | -24.7% (inactive)
54 | O=C(O)CSc1ccc(S(=O)(=O)N2CCCC2)cn1 |  | 10.8% (inactive)
55 | NC(=O)CSc1oc(-c2cccs2)nc1S(=O)(=O)c1ccccc1 |  | 2.03% (inactive)
56 | CC(=O)N(C1=C(Cl)C(=O)c2ccccc2C1=O)c1ccc(C(=O)O)cc1 | 7.08 µM (active) | 
57 | Cc1ccccc1-c1nc(CS(=O)(=O)CC(=O)Nc2cc(Cl)cc(Cl)c2)c(C)o1 |  | 13% (inactive)
58 | O=C(Nc1ccc2nc(SCCOc3ccccc3Cl)sc2c1)c1ccco1 |  | 5.06% (inactive)
59 | O=C(O)c1ccc2c(c1)C(=O)N(c1ccc(/C=C/C(=O)c3ccccc3)cc1)C2=O | 20 µM (active) | 
60 | COc1ccc(OC)c(-c2noc(N3CCN(c4cc(Cl)ccc4C)CC3)n2)c1 |  | 13.2% (inactive)
61 | CCOC(=O)C1(CCOC)CCN(Cc2cc3ccccc3s2)CC1 | 44.7 µM (active) | 
62 | Cc1cccc(N2CCN(c3ccc(C(=O)O)cc3NC(=O)c3ccccc3F)CC2C)c1 (stereo unspecified) |  | 1.51% (inactive)
63 | COc1cc(/C=C2\SC(=O)NC2=O)ccc1OCc1ccc(Cl)nc1 |  | 3.39% (inactive)
64 | COc1ccc(CNc2nc(-c3ccc(Cl)cc3)nn2S(=O)(=O)c2ccc(C)cc2)cc1 |  | -0.454% (inactive)
65 | C#CC(C)(CC)NC(=O)Cn1nnc(-c2ccc(OCc3c(F)cccc3Cl)cc2)n1 (stereo unspecified) |  | 15.5% (inactive)
66 | CC(NC(=O)c1cc2c(=O)n3ccccc3nc2n(C(C)C)c1=N)c1ccccc1 (stereo unspecified) |  | -2.71% (inactive)

Row | SMILES | Potency | max response, negative = inhibition
67 | Cc1ccc(OCC(=O)Nc2ccc(Cl)c(-c3nc4ccccc4[nH]3)c2)cc1C |  | 2.81% (inactive)
68 | COc1ccc(C2CC(=O)N(Cc3ccccc3C)c3c2c(C)nn3-c2nc(C)cc(C)n2)c(OC)c1 (stereo unspecified) |  | 5.38% (inactive)
69 | Cc1ccc(C(=O)Nc2nc(-c3ccccc3)ns2)cc1 |  | 2.63% (inactive)
70 | Cc1ccc(Cl)cc1N1CCN(C(=O)c2cn(C)c3ccc(S(=O)(=O)N(C)C4CCCCC4)cc3c2=O)CC1 |  | -5.35% (inactive)
71 | Cc1ccc(Cn2cc(CCC(=O)NCc3ccc(OC(C)C)cc3)c3ccccc32)cc1 |  | 7.91% (inactive)
72 | CC1CCN(c2nc3ccc(C(=O)N4CCN(c5ccccc5)CC4)cc3s2)CC1 |  | 19.1% (inactive)
73 | CCC(=O)N1CCc2cc(Br)cc(S(=O)(=O)CCC(=O)NCc3ccccc3OC)c21 |  | -6.5% (inactive)
74 | COc1cccc(NC(=O)CSC2=Nc3ccccc3C3=NC(CC(=O)NC4CCCCC4)C(=O)N23)c1 (stereo unspecified) |  | 1.75% (inactive)
75 | CC(C)c1ccc(S(=O)(=O)Nc2ccc(O)c(Sc3nc4ccccc4s3)c2)cc1 |  | -4.7% (inactive)
76 | Cc1ccc(C)c(N2CCN(S(=O)(=O)c3ccc4c(c3)C(C(C)C)C(=O)N4)CC2)c1 (stereo unspecified) |  | 8% (inactive)
77 | Cc1ccc(C(=O)COC(=O)C(Cc2c[nH]c3ccccc23)NC(=O)c2ccc(Br)cc2)cc1 (stereo unspecified) |  | 6.05% (inactive)
78 | Cc1ccccc1NC(=O)Cn1c(=O)n(CCCCC(=O)NCc2ccccc2Cl)c(=O)c2ccccc21 |  | -9.56% (inactive)
79 | Cc1ccccc1NC(=O)Cn1c(=O)n(CCc2ccccc2)c(=O)c2ccccc21 |  | -10.9% (inactive)
80 | Cc1ccc(CSCC2Nc3ccc(C(=O)N4CCN(c5ccc(F)cc5)CC4)cc3NC2=O)cc1 (stereo unspecified) | 79.4 µM (active) | 
81 | Nc1nc2nc(Cl)[nH]c2c(=O)[nH]1 |  | -11.6% (inactive)
82 | CC(C)c1ccc(NC(=S)NNc2ccc(Cl)c(C(=O)O)c2)cc1 | 39.8 µM (active) | 
83 | CC(=NNC(=O)c1ccc2nc[nH]c2c1)c1ccc(Br)cc1 |  | -21.3% (inactive)
84 | CCCCc1nnc(NC(=O)CSc2nc(C)cc(=O)[nH]2)s1 |  | -6.96% (inactive)
85 | Cc1cccc(C=CC(=O)c2ccc(Cl)cc2)c1 | 20 µM (active) | 
86 | CCCCC(=O)NCc1ccc(F)cc1 | 3.16 µM (active) | 
